Assay results published in PubChem BioAssay.
Several values for one entry are separate records, joined by “and”; a condition that tells them apart may be missing. Equal values may be shown once. Records with an inconclusive call do not appear. Activity calls are given as the source filed them.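 How the source made its calls, unless noted: active means normalized viability below 100% at a tested concentration; inactive means the rest.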

Columns and labels:
[1] = viability loss in pontine glioma line – cell-based, SU-DIPG-XXV, MIPE5.0, CellTiter-Glo, qHTS, dose response (AID 1347065; cut-off not given, nearly all actives have AC50 up to about 26 µM;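 further: cells exposed to compound for 48 hours before ATP readout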); conditions: CellTiter-Glo ATP luminescence
[2] = JHH-DIPG-1 glioma cell viability, MIPE5.0 library, CellTiter-Glo luminescence, qHTS (AID 1347067; cut-off not given, nearly all actives have AC50 up to about 26 µM;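 further: cells exposed to compound for 48 hours before readout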); conditions: JHH-DIPG-1 glioma viability, CellTiter-Glo ATP luminescence
[3] = SU-DIPG-XXV glioma cell viability, MIPE5.0 library, qHTS (AID 1347068; cut-off not given, nearly all actives have IC50 up to about 30 µM)
[4] = inhibitors of Cryptococcus chitosan production, flow cytometry, Cibacron Brilliant Red staining (AID 1347148; call rule not given here;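 further: compound exposure lasted three days at 37 degrees C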); conditions: Cryptococcus neoformans chitosan, stronger effect = lower value; at 10 µM unless noted
[5] = phospholipid biosynthesis inhibitors in animal cells, primary screen, cell-based, LOPAC library, screen 4 (AID 1347384; call rule not given here); conditions: phospholipid biosynthesis inhibition screen, at 10 µM
[6] = survival rescue of mitochondrial mutant cells in low glucose, primary screen, MELAS cybrids, Rieske KO mouse fibroblasts, CellTiter-Glo (AID 1508586;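 active means mean z-score across replicates of 1.96 or higher in either the MELAS or the Rieske mutant cell line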;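 further: z relative to plate mean and SD of compound and empty wells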)
[7] = target: NAD(+) hydrolase SARM1 (Homo sapiens) (UniProt Q6SZW1); assay: SARM1 TIR NADase inhibitors, cell lysate, NAD-Glo luminescence (AID 1508614;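 active means compound whose remaining NAD level is above about 45 nM, limit read from the data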); conditions: SAM-TIR HEK293T lysate NADase, at 1 µM, stronger effect = higher value
NAD(+) hydrolase SARM1 (Homo sapiens), sequence (Q6SZW1 whole entry, looked up): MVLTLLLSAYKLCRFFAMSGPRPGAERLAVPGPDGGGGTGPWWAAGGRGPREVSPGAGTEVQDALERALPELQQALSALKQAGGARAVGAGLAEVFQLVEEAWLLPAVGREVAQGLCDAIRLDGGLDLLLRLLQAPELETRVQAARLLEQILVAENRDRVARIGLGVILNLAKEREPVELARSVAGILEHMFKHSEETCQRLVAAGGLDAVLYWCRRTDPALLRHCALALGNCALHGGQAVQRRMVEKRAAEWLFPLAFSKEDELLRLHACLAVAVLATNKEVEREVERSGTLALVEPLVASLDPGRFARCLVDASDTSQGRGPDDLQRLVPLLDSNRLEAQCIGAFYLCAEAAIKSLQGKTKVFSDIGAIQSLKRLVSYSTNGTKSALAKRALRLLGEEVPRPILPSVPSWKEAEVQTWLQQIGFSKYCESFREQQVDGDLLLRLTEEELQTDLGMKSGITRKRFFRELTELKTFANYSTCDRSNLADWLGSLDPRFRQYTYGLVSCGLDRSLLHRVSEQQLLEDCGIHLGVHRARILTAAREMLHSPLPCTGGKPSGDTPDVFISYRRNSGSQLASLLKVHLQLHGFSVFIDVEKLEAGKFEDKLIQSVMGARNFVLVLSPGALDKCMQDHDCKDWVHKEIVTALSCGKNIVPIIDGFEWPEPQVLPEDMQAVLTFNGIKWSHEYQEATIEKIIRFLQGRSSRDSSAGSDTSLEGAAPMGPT

[8] = viability rescue of complex I mutant cybrids, primary screen, cell-based, galactose medium, ATP luminescence (AID 1645843;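 active means z-score of at least 1.8 in each of two replicates, scored against plate mean and spread of sample wells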;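 further: positive z means more ATP and so rescue of galactose-driven cybrid death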); conditions: complex I mutant cybrid cells, 72 h, stronger effect = higher value
[9] = sensitizers of A549 cells to miR-34 induction, primary screen, imaging, A549 dox-inducible miR-34, nuclei and caspase counts (AID 1347080;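 active means compounds whose cell count with miR-34 switched on is under 0.7 times the count with it off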); conditions: A549 miR-34 inducible, Hoechst nuclei count, 48 h
[10] = modifiers of HSF1 nuclear foci, imaging, Selleck Cancer Library (AID 1347162; in the data active means plate-normalised HSF1 focus index below about 0.46); conditions: human cells, at 10 µM; SSMD: measured here: HSF1 foci SSMD mean; cell count: measured here: cell number; plate-normalised HSF1 focus index: stronger effect = lower value
[11] = ovarian cancer cell viability with rucaparib, profiling panel, oncology-focused library, rucaparib conditional (AID 1508598); conditions: patient-derived ovarian cancer cells, CellTiter-Glo viability, 144 h, stronger effect = lower value
[12] = MELAS cybrid survival, CellTiter-Glo 48 h, stronger effect = higher value
[13] = Rieske KO mouse fibroblast survival, CellTiter-Glo 72 h

Which results are given for `Cc1[nH]c(=O)c(C#N)cc1-c1ccncc1`?
outcome [1]: inactive; outcome [2]: inactive; outcome [3]: inactive; fold fluorescence [4]: 6.33 [at 236.7 µM] (inactive); outcome [5]: inactive; z-score [6, 12]: -0.327 (inactive) and 0.548 (inactive) and 0.108 (inactive); z-score [6, 13]: 0.87 and -0.397 and -0.212; remaining NAD [7]: 10 nM (inactive); z-score [8]: 0.46 (inactive) and 0.67 (inactive) and 0.525 (inactive)

For `CN(Cc1cnc2nc(N)nc(N)c2n1)c1ccc(C(=O)N[C@@H](CCC(=O)O)C(=O)O)cc1`, which AC50 [1] is on record?
Its AC50 is 417 nM (active).

What about the outcome [2] of the same compound?
Its outcome is “inactive”.

And the outcome [3]?
Its outcome is “inactive”.

What about the fold change ([9]; stronger effect = lower value, cell number ratio, induced over uninduced) of the same compound?
Its fold change is 1.49 (inactive) and 1.21 (inactive) and 1.07 (inactive).

And the fold change ([9]; measured here: relative caspase fold change +Dox/-Dox)?
The fold change was 1.22 and 0.656 and 1.41.

What about the cell count ([9]; measured here: total cells with miR-34 induction, stronger effect = lower value) of the same compound?
Its cell count is 2980 and 3110 and 5280.

What about the cell count ([9]; measured here: total cells without miR-34 induction) of the same compound?
Its cell count is 2000 and 2580 and 4920.

And the fold fluorescence [4]?
Its fold fluorescence is 3.97 [at 117.8 µM] (inactive).

And the SSMD [10]?
The SSMD was 2.25.

And the cell count [10]?
Its cell count is 7580.

And the plate-normalised HSF1 focus index [10]?
The plate-normalised HSF1 focus index was 1.08 (inactive).

What about the outcome [5] of the same compound?
Its outcome is “inactive”.

And the z-score [6, 12]?
Its z-score is 1.68 (inactive).

And the z-score [6, 13]?
Its z-score is -0.369.

And the viability ([11]; at 0.000305 µM, OCI-C5x cells, with rucaparib 10 µM, 100% = cells with rucaparib alone)?
Its viability is 110% (inactive).

What about the viability ([11]; at 0.000305 µM, OCI-C5x cells, without rucaparib) of the same compound?
The viability was 111% (inactive).

And the viability ([11]; at 0.000305 µM, OCI-P5x cells, with rucaparib 20 µM, 100% = cells with rucaparib alone)?
Its viability is 113% (inactive).

And the viability ([11]; at 0.000305 µM, OCI-P5x cells, without rucaparib)?
The viability was 112% (inactive).

What about the viability ([11]; at 0.00122 µM, OCI-C5x cells, with rucaparib 10 µM, 100% = cells with rucaparib alone) of the same compound?
The viability was 104% (inactive).

And the viability ([11]; at 0.00122 µM, OCI-C5x cells, without rucaparib)?
Its viability is 91.8% (active).

And the viability ([11]; at 0.00122 µM, OCI-P5x cells, with rucaparib 20 µM, 100% = cells with rucaparib alone)?
The viability was 111% (inactive).

And the viability ([11]; at 0.00122 µM, OCI-P5x cells, without rucaparib)?
The viability was 109% (inactive).

And the viability ([11]; at 0.00488 µM, OCI-C5x cells, with rucaparib 10 µM, 100% = cells with rucaparib alone)?
Its viability is 113% (inactive).

What about the viability ([11]; at 0.00488 µM, OCI-C5x cells, without rucaparib) of the same compound?
Its viability is 106% (inactive).

What about the viability ([11]; at 0.00488 µM, OCI-P5x cells, with rucaparib 20 µM, 100% = cells with rucaparib alone) of the same compound?
Its viability is 111% (inactive).

And the viability ([11]; at 0.00488 µM, OCI-P5x cells, without rucaparib)?
The viability was 111% (inactive).

What about the viability ([11]; at 0.0195 µM, OCI-C5x cells, with rucaparib 10 µM, 100% = cells with rucaparib alone) of the same compound?
Its viability is 105% (inactive).

What about the viability ([11]; at 0.0195 µM, OCI-C5x cells, without rucaparib) of the same compound?
The viability was 103% (inactive).

And the viability ([11]; at 0.0195 µM, OCI-P5x cells, with rucaparib 20 µM, 100% = cells with rucaparib alone)?
The viability was 103% (inactive).

What about the viability ([11]; at 0.0195 µM, OCI-P5x cells, without rucaparib) of the same compound?
The viability was 105% (inactive).

And the viability ([11]; at 0.0781 µM, OCI-C5x cells, with rucaparib 10 µM, 100% = cells with rucaparib alone)?
Its viability is 59.6% (active).

What about the viability ([11]; at 0.0781 µM, OCI-C5x cells, without rucaparib) of the same compound?
The viability was 35.7% (active).

What about the viability ([11]; at 0.0781 µM, OCI-P5x cells, with rucaparib 20 µM, 100% = cells with rucaparib alone) of the same compound?
The viability was 110% (inactive).

What about the viability ([11]; at 0.0781 µM, OCI-P5x cells, without rucaparib) of the same compound?
The viability was 98.3% (active).

And the viability ([11]; at 0.313 µM, OCI-C5x cells, with rucaparib 10 µM, 100% = cells with rucaparib alone)?
Its viability is 18.2% (active).

What about the viability ([11]; at 0.313 µM, OCI-C5x cells, without rucaparib) of the same compound?
The viability was 17.2% (active).

And the viability ([11]; at 0.313 µM, OCI-P5x cells, with rucaparib 20 µM, 100% = cells with rucaparib alone)?
Its viability is 104% (inactive).

What about the viability ([11]; at 0.313 µM, OCI-P5x cells, without rucaparib) of the same compound?
The viability was 93.3% (active).

And the viability ([11]; at 1.25 µM, OCI-C5x cells, with rucaparib 10 µM, 100% = cells with rucaparib alone)?
Its viability is 17.8% (active).

What about the viability ([11]; at 1.25 µM, OCI-C5x cells, without rucaparib) of the same compound?
Its viability is 16.5% (active).

What about the viability ([11]; at 1.25 µM, OCI-P5x cells, with rucaparib 20 µM, 100% = cells with rucaparib alone) of the same compound?
The viability was 101% (inactive).

And the viability ([11]; at 1.25 µM, OCI-P5x cells, without rucaparib)?
The viability was 90.7% (active).

And the viability ([11]; at 5 µM, OCI-C5x cells, with rucaparib 10 µM, 100% = cells with rucaparib alone)?
The viability was 27.2% (active).

What about the viability ([11]; at 5 µM, OCI-C5x cells, without rucaparib) of the same compound?
Its viability is 26% (active).

And the viability ([11]; at 5 µM, OCI-P5x cells, with rucaparib 20 µM, 100% = cells with rucaparib alone)?
The viability was 94% (active).

What about the viability ([11]; at 5 µM, OCI-P5x cells, without rucaparib) of the same compound?
The viability was 87.3% (active).

What about the z-score [8] of the same compound?
The z-score was -1.06 (inactive) and -0.71 (inactive).
